Laboratory results: PubChem BioAssay AID1159580 (chemical genetic matrix, 2015)
About 2,000 (36%) of roughly 5,500 compounds were called active. About 18% were inconclusive and are not listed. Cut-off read from the data, not from the text of the source: active = normalized growth mostly below about 0.91 (no sharp cut-off); inconclusive = no clear call, values can overlap the other calls; inactive = mostly above about 0.92. The list shows a part of the results.

Experiment: chemical genetic growth profiling, strain panel (AID 1159580);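 note: tested at 20 µM; growth read once vehicle control cultures reached saturation at 30 °C; 1 = growth at the plate median or of vehicle wells; lower values mean less growth of the strain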
Conditions: S. cerevisiae deletion strains, growth OD
[1] = locus YDL101C, strain DUN1, stronger effect = lower value
[2] = locus YHR030C, strain SLT2, stronger effect = lower value

Measured: normalized growth

Cc1nc(-c2cccnc2)nc(NCc2ccccc2)c1Cl
inactive: locus YAR019C, strain CDC15, stronger effect = lower value 0.943 | locus YBL105C, strain PKC1, stronger effect = lower value 0.945 | locus YBR135W, strain CKS1, stronger effect = lower value 0.941 | locus YBR136W, strain MEC1, stronger effect = lower value 0.919 | locus YBR160W, strain CDC28, stronger effect = lower value 0.955 | locus YDL017W, strain CDC7, stronger effect = lower value 0.943 | locus YDL028C, strain MPS1, stronger effect = lower value 0.926 | [1] 0.938 | locus YDL108W, strain KIN28, stronger effect = lower value 0.924 | locus YDL132W, strain cdc53, stronger effect = lower value 0.939 | locus YDL214C, strain PRR2, stronger effect = lower value 0.866 | locus YDR052C, strain DBF4, stronger effect = lower value 0.945 | locus YDR054C, strain cdc34, stronger effect = lower value 0.933 | locus YDR226W, strain ADK1, stronger effect = lower value 0.951 | locus YDR477W, strain SNF1, stronger effect = lower value 0.887 | locus YER123W, strain YCK3, stronger effect = lower value 0.784 | locus YER133W, strain GLC7, stronger effect = lower value 0.853 | locus YFL009W, strain cdc4, stronger effect = lower value 0.932 | locus YFL029C, strain CAK1, stronger effect = lower value 0.941 | locus YFR003C, strain YPI1, stronger effect = lower value 0.943 | locus YFR019W, strain FAB1, stronger effect = lower value 0.946 | locus YFR028C, strain CDC14, stronger effect = lower value 0.931 | locus YGR040W, strain KSS1, stronger effect = lower value 0.841 | locus YGR052W, strain FMP48, stronger effect = lower value 0.937 | locus YGR092W, strain DBF2, stronger effect = lower value 0.8 | [2] 0.936 | locus YHR079C, strain IRE1, stronger effect = lower value 0.887 | locus YHR082C, strain KSP1, stronger effect = lower value 0.935 | locus YHR205W, strain SCH9, stronger effect = lower value 0.886 | locus YIL147C, strain SLN1, stronger effect = lower value 0.929 | locus YJL095W, strain BCK1, stronger effect = lower value 0.923 | locus YJL128C, strain PBS2, stronger effect = lower value 0.907 | locus YJL157C, strain FAR1, stronger effect = lower value 0.877 | locus YJR016C, strain ILV3, stronger effect = lower value 0.935 | locus YJR066W, strain TOR1 (second series), stronger effect = lower value 0.884 | locus YJR066W, strain TOR1, stronger effect = lower value 0.922 | locus YKL048C, strain ELM1, stronger effect = lower value 0.94 | locus YKL067W, strain YNK1, stronger effect = lower value 0.89 | locus YKL101W, strain HSL1, stronger effect = lower value 0.892 | locus YKL193C, strain SDS22, stronger effect = lower value 0.937 | locus YKL203C, strain TOR2, stronger effect = lower value 0.923 | locus YLR133W, strain CKI1, stronger effect = lower value 0.913 | locus YLR403W, strain SFP1, stronger effect = lower value 0.849 | locus YML070W, strain DAK1, stronger effect = lower value 0.847 | locus YMR001C, strain CDC5, stronger effect = lower value 0.938 | locus YMR205C, strain PFK2 (second series), stronger effect = lower value 0.897 | locus YMR277W, strain FCP1, stronger effect = lower value 0.943 | locus YNL006W, strain LST8, stronger effect = lower value 0.954 | locus YNL020C, strain ARK1, stronger effect = lower value 0.885 | locus YNL161W, strain CBK1, stronger effect = lower value 0.952 | locus YNL183C, strain NPR1, stronger effect = lower value 0.898 | locus YNL207W, strain RIO2, stronger effect = lower value 0.922 | locus YNL222W, strain SSU72, stronger effect = lower value 0.942 | locus YNL307C, strain MCK1 (second series), stronger effect = lower value 0.899 | locus YOL078W, strain AVO1, stronger effect = lower value 0.941 | locus YOL136C, strain PFK27, stronger effect = lower value 0.877 | locus YOR061W, strain CKA2, stronger effect = lower value 0.89 | locus YOR119C, strain RIO1, stronger effect = lower value 0.889 | locus YOR231W, strain MKK1, stronger effect = lower value 0.9 | locus YOR329C, strain SCD5, stronger effect = lower value 0.948 | locus YPL031C, strain PHO85, stronger effect = lower value 0.82 | locus YPL153C, strain RAD53, stronger effect = lower value 0.841 | locus YPL204W, strain HRR25, stronger effect = lower value 0.856 | locus YPL209C, strain IPL1, stronger effect = lower value 0.942 | locus YPL256C, strain CLN2, stronger effect = lower value 0.908 | locus YPR025C, strain CCL1, stronger effect = lower value 0.951 | locus YPR106W, strain ISR1, stronger effect = lower value 0.953 | locus YPR111W, strain DBF20, stronger effect = lower value 0.942 | strain NNK1, stronger effect = lower value 0.94 | strain TSCII, stronger effect = lower value 0.934
active: locus YLR113W, strain HOG1, stronger effect = lower value 0.846

COc1cc(C2OC(c3cc(C)ccc3[N+](=O)[O-])=NN2C(C)=O)cc(OC)c1OC (stereo unspecified)
inactive: locus YAL013W, strain DEP1, stronger effect = lower value 0.986 | locus YBR229C, strain ROT2, stronger effect = lower value 0.975 | [1] 1.04 | locus YDL134C, strain PPH21, stronger effect = lower value 0.999 | locus YDR150W, strain NUM1, stronger effect = lower value 0.993 | locus YEL061C, strain CIN8, stronger effect = lower value 0.941 | locus YGR078C, strain PAC10, stronger effect = lower value 1 | locus YGR229C, strain SMI1, stronger effect = lower value 0.999 | [2] 0.948 | locus YHR087W, strain rtc3, stronger effect = lower value 0.963 | locus YJL187C, strain SWE1, stronger effect = lower value 0.98 | locus YJR043C, strain POL32, stronger effect = lower value 1 | locus YJR075W, strain HOC1, stronger effect = lower value 0.999 | locus YKL190W, strain CNB1, stronger effect = lower value 0.993 | locus YLR039C, strain RIC1, stronger effect = lower value 0.969 | locus YLR058C, strain SHM2 (second series), stronger effect = lower value 0.978 | locus YLR085C, strain ARP6, stronger effect = lower value 0.967 | locus YLR262C, strain YPT6, stronger effect = lower value 0.948 | locus YML094W, strain GIM5, stronger effect = lower value 0.98 | locus YMR219W, strain ESC1, stronger effect = lower value 0.984 | locus YMR263W, strain SAP30, stronger effect = lower value 0.999 | locus YNL128W, strain TEP1, stronger effect = lower value 0.991 | locus YNL153C, strain GIM3, stronger effect = lower value 1.02 | locus YNL298W, strain CLA4 (second series), stronger effect = lower value 1.01 | locus YNL322C, strain KRE1, stronger effect = lower value 0.993 | locus YNR030W, strain Alg12, stronger effect = lower value 0.985 | locus YOL006C, strain TOP1, stronger effect = lower value 0.924 | locus YPL055C, strain LGE1, stronger effect = lower value 0.972 | locus YPL241C, strain CIN2, stronger effect = lower value 1.01 | locus YPR135W, strain CTF4, stronger effect = lower value 1.04
